The panel holds about 79,000 compounds, 15% with a hit somewhere; the sample as a whole holds those more often. Values without a mark were called inactive. Activity calls are given as the source filed them. Cut-off read from the data, not from the text of the source: active = growth inhibition above about 70%; inactive = the rest.
Columns and labels:
[1] = NCI Yeast Anticancer Drug Screen. Data for the rad52 strain (AID 147);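 note: 0% = growth of vehicle-treated control cultures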; conditions: S. cerevisiae rad52 mutant growth inhibition, stronger effect = higher value
Outline: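 The repair-mutant yeast strain was incubated with compounds, then growth was read and inhibition derived relative to vehicle.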

[2] = NCI Yeast Anticancer Drug Screen. Data for the wt1 strain (AID 149);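 note: 0% = growth of vehicle-treated wt1 cultures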; conditions: S. cerevisiae wt1 strain (SPY 50644) growth inhibition, stronger effect = higher value
Outline: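 Vehicle-normalised growth inhibition; strain wt1; compound exposure.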

[3] = NCI Yeast Anticancer Drug Screen. Data for the rad50EPP+ strain (AID 151);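 note: 0% = growth of vehicle-treated control cultures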; conditions: S. cerevisiae rad50 mutant strain, stronger effect = higher value
Outline: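 Vehicle-normalised growth inhibition; rad50EPP+ yeast strain, altered in DNA damage repair, compound-treated.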

[4] = NCI Yeast Anticancer Drug Screen. Data for the mgt1 strain (AID 153); conditions: S. cerevisiae mgt1 mutant growth inhibition, stronger effect = higher value
Outline: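 Vehicle-normalized growth inhibition is determined in mgt1 yeast, a strain selected for a defined alteration in DNA repair or cell cycle control.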

[5] = NCI Yeast Anticancer Drug Screen. Data for the rad50 strain (AID 155);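 note: 0% = growth of vehicle-only cultures of the same strain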; conditions: S. cerevisiae rad50 strain growth inhibition, stronger effect = higher value
Outline: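 A DNA repair-deficient yeast mutant serves as the test organism; compound-induced growth inhibition is calculated against vehicle-treated cells.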

[6] = NCI Yeast Anticancer Drug Screen. Data for the mec2-1 strain (AID 157); conditions: S. cerevisiae mec2-1 strain, stronger effect = higher value
Outline: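 Mutant yeast (mec2-1) grown with compound; growth inhibition relative to vehicle control reported.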

[7] = NCI Yeast Anticancer Drug Screen. Data for the rad14 strain (AID 159);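 note: 0% = growth of vehicle-treated control cultures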; conditions: S. cerevisiae rad14 strain growth inhibition, stronger effect = higher value
Outline: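 Vehicle-treated cultures served as the baseline for growth inhibition of a DNA repair-mutant yeast strain exposed to each compound.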

[8] = NCI Yeast Anticancer Drug Screen. Data for the sgs1 mgt1 strain (AID 161);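 note: 0% = growth of cultures given vehicle only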; conditions: S. cerevisiae sgs1 mgt1 strain, stronger effect = higher value
Outline: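 Percent growth inhibition was derived by comparing compound-exposed mutant yeast with vehicle-exposed cultures. The strain carries alterations in DNA damage repair.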

[9] = NCI Yeast Anticancer Drug Screen. Data for the CLN2oe strain (AID 163);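 note: 0% = growth of vehicle-only control cultures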; conditions: S. cerevisiae CLN2oe strain, stronger effect = higher value
Outline: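 Compounds are applied to yeast harbouring a defined cell-cycle control change; reduced growth compared with vehicle-treated controls gives the value.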

[10] = NCI Yeast Anticancer Drug Screen. Data for the cln2 rad14 strain (AID 165);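 note: 0% = growth equal to vehicle treated cultures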; conditions: S. cerevisiae cln2 rad14 strain, stronger effect = higher value
Outline: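 Readout is yeast growth inhibition versus vehicle-treated controls, using a strain with cln2 and rad14 alterations exposed to compound.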

[11] = NCI Yeast Anticancer Drug Screen. Data for the bub3 strain (AID 167); conditions: S. cerevisiae bub3 mutant strain, stronger effect = higher value
Outline: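 Inhibition values come from growth of compound-treated mutant yeast normalised to vehicle-treated controls.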

[12] = NCI Yeast Anticancer Drug Screen. Data for the wt2 strain (AID 169);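 note: 0% = growth of vehicle-treated yeast cultures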; conditions: S. cerevisiae wt2 strain growth inhibition, stronger effect = higher value
Outline: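 Against vehicle-treated controls, the growth of yeast exposed to each compound was compared, and the inhibition was recorded.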

[13] = NCI Yeast Anticancer Drug Screen. Data for the mlh1 strain (AID 171);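 note: 0% = growth of vehicle-treated control cultures of the same strain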; conditions: S. cerevisiae mlh1 strain growth inhibition, stronger effect = higher value
Outline: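 Measured: yeast growth. Reference: vehicle-treated controls. Organism: strain with a defined alteration affecting DNA damage repair or cell cycle control, treated with compound.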

[14] = NCI Yeast Anticancer Drug Screen. Data for the sgs1 strain (AID 173);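 note: 0% = growth of vehicle-only control cultures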; conditions: S. cerevisiae sgs1 mutant, stronger effect = higher value
Outline: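 Each compound was added to cultures of the altered yeast strain. Growth was recorded, and inhibition was derived by comparison with vehicle controls.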

[15] = NCI Yeast Anticancer Drug Screen. Data for the mlh1 rad18 strain (AID 175); conditions: S. cerevisiae mlh1 rad18 strain growth inhibition, stronger effect = higher value
Outline: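 Genetically defined yeast (DNA repair-deficient) exposed to compounds; growth inhibition determined relative to vehicle.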

[16] = NCI Yeast Anticancer Drug Screen. Data for the rad18 strain (AID 177); conditions: S. cerevisiae rad18 mutant growth inhibition, stronger effect = higher value
Outline: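 Vehicle-treated cultures served as the baseline for scoring compound-induced growth inhibition in DNA-repair-mutant yeast.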

[17] = at 5.0 µM (retest, dose inferred, filed as 0.5)
[18] = at 50.0 µM (retest, dose inferred, filed as 5.0)

## CN(N=O)N1C(=O)SCC(c2ccccc2)(c2ccccc2)C1=O
[1]; at 1.2 µM
  growth inhibition: -2%
[1]; at 3.7 µM
  growth inhibition: 1%
[1]; at 11.0 µM
  growth inhibition: 6%
[1]; at 33.0 µM
  growth inhibition: 16%
[1]; at 100.0 µM
  growth inhibition: 42%
[2]; at 1.2 µM
  growth inhibition: -3%
[2]; at 3.7 µM
  growth inhibition: -5%
[2]; at 11.0 µM
  growth inhibition: -3%
[2]; at 33.0 µM
  growth inhibition: -3%
[2]; at 100.0 µM
  growth inhibition: 4%
[3]; at 1.2 µM
  growth inhibition: -4%
[3]; at 3.7 µM
  growth inhibition: 0%
[3]; at 11.0 µM
  growth inhibition: 0%
[3]; at 33.0 µM
  growth inhibition: 2%
[3]; at 100.0 µM
  growth inhibition: 3%
[4]; at 1.2 µM
  growth inhibition: -1%
[4]; at 3.7 µM
  growth inhibition: 1%
[4]; at 11.0 µM
  growth inhibition: 1%
[4]; at 33.0 µM
  growth inhibition: -1%
[4]; at 100.0 µM
  growth inhibition: 3%
[5]; at 1.2 µM
  growth inhibition: 3%
[5]; at 3.7 µM
  growth inhibition: 4%
[5]; [17]
  growth inhibition: -26%
[5]; at 11.0 µM
  growth inhibition: 13%
[5]; at 33.0 µM
  growth inhibition: 11%
[5]; [18]
  growth inhibition: 66%
[5]; at 50.0 µM
  growth inhibition: 56%
[5]; at 100.0 µM
  growth inhibition: 37%
[6]; at 1.2 µM
  growth inhibition: 0%
[6]; at 3.7 µM
  growth inhibition: 1%
[6]; [17]
  growth inhibition: 10%
[6]; at 11.0 µM
  growth inhibition: 1%
[6]; at 33.0 µM
  growth inhibition: 5%
[6]; [18]
  growth inhibition: 40%
[6]; at 50.0 µM
  growth inhibition: 32.2%
[6]; at 100.0 µM
  growth inhibition: 27%
[7]; at 1.2 µM
  growth inhibition: 1%
[7]; at 3.7 µM
  growth inhibition: -5%
[7]; at 11.0 µM
  growth inhibition: -3%
[7]; at 33.0 µM
  growth inhibition: -10%
[7]; at 100.0 µM
  growth inhibition: -4%
[8]; [17]
  growth inhibition: 9%
[8]; [18]
  growth inhibition: 64%
[8]; at 50.0 µM
  growth inhibition: 48.5%
[9]; at 1.2 µM
  growth inhibition: -1%
[9]; at 3.7 µM
  growth inhibition: 4%
[9]; at 11.0 µM
  growth inhibition: 4%
[9]; at 33.0 µM
  growth inhibition: 2%
[9]; at 100.0 µM
  growth inhibition: 9%
[10]; [17]
  growth inhibition: -26%
[10]; [18]
  growth inhibition: 16%
[10]; at 50.0 µM
  growth inhibition: 10.7%
[11]; at 1.2 µM
  growth inhibition: -2%
[11]; at 3.7 µM
  growth inhibition: 1%
[11]; [17]
  growth inhibition: 3%
[11]; at 11.0 µM
  growth inhibition: 12%
[11]; at 33.0 µM
  growth inhibition: 15%
[11]; [18]
  growth inhibition: 70% (active)
[11]; at 50.0 µM
  growth inhibition: 66.2%
[11]; at 100.0 µM
  growth inhibition: 26%
[12]; at 1.2 µM
  growth inhibition: -1%
[12]; at 3.7 µM
  growth inhibition: -1%
[12]; at 11.0 µM
  growth inhibition: -1%
[12]; at 33.0 µM
  growth inhibition: 1%
[12]; at 100.0 µM
  growth inhibition: 11%
[13]; at 1.2 µM
  growth inhibition: 3%
[13]; at 3.7 µM
  growth inhibition: -1%
[13]; at 11.0 µM
  growth inhibition: 1%
[13]; at 33.0 µM
  growth inhibition: 2%
[13]; at 100.0 µM
  growth inhibition: -8%
[14]; at 1.2 µM
  growth inhibition: -1%
[14]; at 3.7 µM
  growth inhibition: 0%
[14]; at 11.0 µM
  growth inhibition: 5%
[14]; at 33.0 µM
  growth inhibition: 13%
[14]; at 100.0 µM
  growth inhibition: 35%
[15]; [17]
  growth inhibition: -7%
[15]; [18]
  growth inhibition: 71% (active)
[15]; at 50.0 µM
  growth inhibition: 84.5% (active)
[16]; at 1.2 µM
  growth inhibition: -1%
[16]; at 3.7 µM
  growth inhibition: -3%
[16]; at 11.0 µM
  growth inhibition: 8%
[16]; at 33.0 µM
  growth inhibition: 28%
[16]; at 100.0 µM
  growth inhibition: 72% (active)
